Data: PubChem BioAssay AID651820 (National Center for Advancing Translational Sciences (NCATS), 2012)
About 12,000 (3.5%) of roughly 340,000 compounds were called active. Another 18% or so got no clear call; they are omitted. The call rests on the fitted dose curve; in most records, active means well fitted inhibition curve with a large enough effect; inconclusive means small, poorly fitted or top-dose-only effect, or another doubt; inactive means no such curve, though single readings can be large or run the other way. The sample as a whole holds a higher share of actives than the screen did.
On the % scale 0 is the no-effect control and ±100 the full control effect; potency means the concentration at half of the fitted maximal effect.

Experiment: qHTS Assay for Inhibitors of Hepatitis C Virus (HCV)
Details: Huh7.5.1 HCVcc-Cre infection, luciferase reporter, 44 h; series mostly up to 41.8 µM; activity change, negative = inhibition: at the top concentration
In short: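 Reporter virus HCVcc-Cre (~0.5 moi) infects cells exposed to compound; seeding density 1,000 cells/well with 4 h settling beforehand. Luminescence, 15 sec read, taken 44 h post-infection following a 15 min RT substrate incubation.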
In the case of `COc1ccccc1N1CCN(C(=O)Cn2nnc(-c3cccs3)n2)CC1`, the “activity change, negative = inhibition” value is reported as -8.71% (inactive).
For `CC(=O)Nc1ccc(S(=O)(=O)N2CCN(S(=O)(=O)c3cccs3)CC2)cc1`, the “activity change, negative = inhibition” value was 8% (inactive).
In the case of `O=c1[nH]c2c(c(=O)n1-c1ccccc1)CCO2`, the “activity change, negative = inhibition” value is reported as 25.9% (inactive).
For `Cc1cc(C(=O)COc2ccc(Br)cc2F)c(C)n1C1CC1`, the Potency was 22.4 µM (active).
In the case of `O=C(/C=C/c1ccccc1[N+](=O)[O-])OC1CCCCC1=O` (configuration not stated), the “activity change, negative = inhibition” value is reported as -0.487% (inactive).
In the case of `CS(=O)(=O)N(CC(=O)N1CCc2ccccc2C1)c1ccc(Br)cc1`, the “activity change, negative = inhibition” value is reported as 0.897% (inactive).
For `Nc1cccnc1Sc1ccccc1`, the “activity change, negative = inhibition” value was 19.3% (inactive).
In the case of `O=c1[nH]c(CSc2ncc(-c3ccc(F)cc3)n2Cc2ccco2)nc2ccccc12`, the Potency is reported as 25.1 µM (active).
With `Cc1ccc(CN(C)CC(=O)Nc2cccc([N+](=O)[O-])c2)o1` the “activity change, negative = inhibition” value was -24.5% (inactive).
In the case of `COc1ccc(/C=C2/CCCc3ccccc3C2=O)cc1`, the “activity change, negative = inhibition” value is reported as -7.8% (inactive).
In the case of `CN(C(=O)c1cccc(NC(=O)Cc2cccc(NC(=O)C3CCCN(C(=O)C4CC4)C3)c2)c1)C1CCC1` (configuration not stated), the activity change, negative = inhibition is reported as -22.6% [at 8.37 µM] (inactive).
With `COc1ccccc1NC(=O)COC(=O)CNC(=O)C1CCCCC1` the “activity change, negative = inhibition” value was -14.3% (inactive).
In the case of `CC(=O)c1ccc(NC(=O)C2CCCN2S(=O)(=O)c2cccs2)cc1` (configuration not stated), the “activity change, negative = inhibition” value is reported as 8.62% (inactive).
For `CC(C)CC1NC(=O)c2cc(Cl)ccc2-n2c1nc1ccccc1c2=O` (configuration not stated), the “activity change, negative = inhibition” value was 11.4% (inactive).
In the case of `COc1cc(/C=C/C(=O)OCC(=O)NCCCc2ccccc2)ccc1O`, the “activity change, negative = inhibition” value is reported as -14.3% (inactive).
For `Cc1cc(C)cc(NC(=O)C2CCCN(S(=O)(=O)c3ccc4[nH]c(=O)ccc4c3)C2)c1` (configuration not stated), the “activity change, negative = inhibition” value was -21.5% (inactive).
In the case of `COc1ccc(OC)c(S(=O)(=O)Nc2c(C)nn(C)c2C)c1`, the “activity change, negative = inhibition” value is reported as 1.56% (inactive).
For `N#C/C(=C\c1ccc(-c2cccc([N+](=O)[O-])c2)o1)C(=O)NCCN1CCOCC1`, the Potency was 14.1 µM (active).
For `CC(=O)Nc1ccc(NC(=O)C(C)OC(=O)C2CC(=O)N(CCc3ccccc3)C2)cc1` (configuration not stated), the “activity change, negative = inhibition” value was 17.8% (inactive).
With `c1ccc(Nc2nc(N3CCOCC3)c3ccccc3n2)cc1` the Potency was 11.2 µM (active).
In the case of `O=C(COC(=O)c1ccco1)Nc1ccc(Cl)cn1`, the “activity change, negative = inhibition” value is reported as 7.08% (inactive).
With `CCOc1cccc2cc(C(=O)OCC(=O)Nc3c(C)cccc3CC)c(=O)oc12` the “activity change, negative = inhibition” value was 7.95% (inactive).
In the case of `Cc1ccccc1OCC(=O)Nc1ccc(N2CCN(C(=O)C(C)C)CC2)c(Cl)c1`, the Potency is reported as 31.6 µM (active).
With `N#CC1(Nc2ccc(-c3ccc(Cl)cc3)cc2)CCCC1` the “activity change, negative = inhibition” value was 6.18% (inactive).
With `CC(=O)Nc1ccc(NC(=O)CSC2=NS(=O)(=O)c3ccccc3N2)cc1` the “activity change, negative = inhibition” value was -2.83% (inactive).
With `O=C(c1ccc(F)cc1)N1CCC(C(=O)N2CCN(S(=O)(=O)c3ccccc3Br)CC2)CC1` the “activity change, negative = inhibition” value was 15.5% (inactive).
In the case of `COc1ccc(C(=O)N2CCN(c3ncccn3)CC2)cc1S(=O)(=O)N1CCOCC1`, the “activity change, negative = inhibition” value is reported as 0.727% (inactive).
